Results taken from the supplement of paper PMC4466140.

Target: CaNbp2
Test: SPOT peptide array binding signal intensity (averaged, normalized) (arbitrary units (background-subtracted, floor 0; scale differs between SH3 domains)); higher = stronger binding of the SH3 domain to the peptide
In short: (§1)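 Binding signal refers to normalized, background-subtracted spot intensity averaged over replicates, expressed in arbitrary units that differ between domains. GST-fused SH3 domains from four yeast species were incubated at 10 μg/ml overnight at 4°C on cellulose membranes of synthetic 15-mer peptides with cysteines replaced by serines. Bound protein was detected with anti-GST antibody, an HRP anti-mouse secondary and luminol, and quantified with Genespotter.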

Binder | SPOT peptide array binding signal intensity
QPPLPSSAPPIPTSH | ≤ 0

Target: CaRvs167
Test: as above
In short: as §1

Binder | SPOT peptide array binding signal intensity
QPPLPSSAPPIPTSH | ≤ 0

Target: CaRvs167-3
Test: as above
In short: as §1

Binder | SPOT peptide array binding signal intensity
QPPLPSSAPPIPTSH | 0.5

Target: CaSho1
Test: as above
In short: as §1

Binder | SPOT peptide array binding signal intensity
QPPLPSSAPPIPTSH | ≤ 0

Target: CaSla1-D1-D2
Test: as above
In short: as §1

Binder | SPOT peptide array binding signal intensity
QPPLPSSAPPIPTSH | ≤ 0

Target: CaSla1-D3
Test: as above
In short: as §1

Binder | SPOT peptide array binding signal intensity
QPPLPSSAPPIPTSH | ≤ 0

Target: ScAbp1
Test: as above
In short: as §1

Binder | SPOT peptide array binding signal intensity
QPPLPSSAPPIPTSH | ≤ 0

Target: ScBbc1
Test: as above
In short: as §1

Binder | SPOT peptide array binding signal intensity
QPPLPSSAPPIPTSH | ≤ 0

Target: ScBem1-D1
Test: as above
In short: as §1

Binder | SPOT peptide array binding signal intensity
QPPLPSSAPPIPTSH | ≤ 0

Target: ScBzz1-D1
Test: as above
In short: as §1

Binder | SPOT peptide array binding signal intensity
QPPLPSSAPPIPTSH | ≤ 0

Target: ScBzz1-D2
Test: as above
In short: as §1

Binder | SPOT peptide array binding signal intensity
QPPLPSSAPPIPTSH | ≤ 0

Target: ScCyk3
Test: as above
In short: as §1

Binder | SPOT peptide array binding signal intensity
QPPLPSSAPPIPTSH | ≤ 0

Target: ScFus1
Test: as above
In short: as §1

Binder | SPOT peptide array binding signal intensity
QPPLPSSAPPIPTSH | ≤ 0

Target: ScHof1
Test: as above
In short: as §1

Binder | SPOT peptide array binding signal intensity
QPPLPSSAPPIPTSH | ≤ 0

Target: ScHse1
Test: as above
In short: as §1

Binder | SPOT peptide array binding signal intensity
QPPLPSSAPPIPTSH | ≤ 0

Target: ScLsb1
Test: as above
In short: as §1

Binder | SPOT peptide array binding signal intensity
QPPLPSSAPPIPTSH | ≤ 0

Target: ScLsb2
Test: as above
In short: as §1

Binder | SPOT peptide array binding signal intensity
QPPLPSSAPPIPTSH | ≤ 0

Target: ScLsb3
Test: as above
In short: as §1

Binder | SPOT peptide array binding signal intensity
QPPLPSSAPPIPTSH | ≤ 0

Target: ScLsb4
Test: as above
In short: as §1

Binder | SPOT peptide array binding signal intensity
QPPLPSSAPPIPTSH | ≤ 0

Target: ScMyo3
Test: as above
In short: as §1

Binder | SPOT peptide array binding signal intensity
QPPLPSSAPPIPTSH | 2510

Target: ScMyo5
Test: as above
In short: as §1

Binder | SPOT peptide array binding signal intensity
QPPLPSSAPPIPTSH | 1600

Target: ScNbp2
Test: as above
In short: as §1

Binder | SPOT peptide array binding signal intensity
QPPLPSSAPPIPTSH | ≤ 0

Target: ScPex13
Test: as above
In short: as §1

Binder | SPOT peptide array binding signal intensity
QPPLPSSAPPIPTSH | ≤ 0

Target: ScRvs167
Test: as above
In short: as §1

Binder | SPOT peptide array binding signal intensity
QPPLPSSAPPIPTSH | ≤ 0

Target: ScSho1
Test: as above
In short: as §1

Binder | SPOT peptide array binding signal intensity
QPPLPSSAPPIPTSH | ≤ 0

Target: ScSla1-D1-D2
Test: as above
In short: as §1

Binder | SPOT peptide array binding signal intensity
QPPLPSSAPPIPTSH | ≤ 0

Target: ScSla1-D3
Test: as above
In short: as §1

Binder | SPOT peptide array binding signal intensity
QPPLPSSAPPIPTSH | ≤ 0

Target: SpAbp1-D1
Test: as above
In short: as §1

Binder | SPOT peptide array binding signal intensity
QPPLPSSAPPIPTSH | 2.5

Target: SpBbc1
Test: as above
In short: as §1

Binder | SPOT peptide array binding signal intensity
QPPLPSSAPPIPTSH | 4.25

Target: SpBzz1-D1
Test: as above
In short: as §1

Binder | SPOT peptide array binding signal intensity
QPPLPSSAPPIPTSH | ≤ 0

Target: SpBzz1-D2
Test: as above
In short: as §1

Binder | SPOT peptide array binding signal intensity
QPPLPSSAPPIPTSH | ≤ 0

Target: SpCyk3
Test: as above
In short: as §1

Binder | SPOT peptide array binding signal intensity
QPPLPSSAPPIPTSH | ≤ 0

Target: SpHof1
Test: as above
In short: as §1

Binder | SPOT peptide array binding signal intensity
QPPLPSSAPPIPTSH | ≤ 0

Target: SpHof1-2
Test: as above
In short: as §1

Binder | SPOT peptide array binding signal intensity
QPPLPSSAPPIPTSH | ≤ 0

Target: SpHof1-3
Test: as above
In short: as §1

Binder | SPOT peptide array binding signal intensity
QPPLPSSAPPIPTSH | ≤ 0

Target: SpHse1
Test: as above
In short: as §1

Binder | SPOT peptide array binding signal intensity
QPPLPSSAPPIPTSH | 17.5

Target: SpLsb1
Test: as above
In short: as §1

Binder | SPOT peptide array binding signal intensity
QPPLPSSAPPIPTSH | ≤ 0

Target: SpLsb4
Test: as above
In short: as §1

Binder | SPOT peptide array binding signal intensity
QPPLPSSAPPIPTSH | ≤ 0

Target: SpMyo1
Test: as above
In short: as §1

Binder | SPOT peptide array binding signal intensity
QPPLPSSAPPIPTSH | 1080

Target: SpNbp2
Test: as above
In short: as §1

Binder | SPOT peptide array binding signal intensity
QPPLPSSAPPIPTSH | ≤ 0

Target: SpPex13
Test: as above
In short: as §1

Binder | SPOT peptide array binding signal intensity
QPPLPSSAPPIPTSH | 1

Target: SpRvs167
Test: as above
In short: as §1

Binder | SPOT peptide array binding signal intensity
QPPLPSSAPPIPTSH | ≤ 0

Target: SpSla1-D1-D2
Test: as above
In short: as §1

Binder | SPOT peptide array binding signal intensity
QPPLPSSAPPIPTSH | ≤ 0

Target: SpSla1-D3
Test: as above
In short: as §1

Binder | SPOT peptide array binding signal intensity
QPPLPSSAPPIPTSH | 3.5
